D2 ag-1: HTS Assay for Allosteric Agonists of the Human D2 Dopamine Receptor: Primary Screen for Agonists | activation, % at 2 µM | AID 485358, 2010 | HEK293 T-REx D2 cells, calcium flux agonist mode | D(2) dopamine receptor (Homo sapiens), P14416 | hit rate 0.53% among 340,000;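 active = activation over 3 SD above normal in the single-dose calcium agonist read, cut at about 30% in these data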; note: 0% is about no effect
Target sequence (P14416 whole entry, looked up): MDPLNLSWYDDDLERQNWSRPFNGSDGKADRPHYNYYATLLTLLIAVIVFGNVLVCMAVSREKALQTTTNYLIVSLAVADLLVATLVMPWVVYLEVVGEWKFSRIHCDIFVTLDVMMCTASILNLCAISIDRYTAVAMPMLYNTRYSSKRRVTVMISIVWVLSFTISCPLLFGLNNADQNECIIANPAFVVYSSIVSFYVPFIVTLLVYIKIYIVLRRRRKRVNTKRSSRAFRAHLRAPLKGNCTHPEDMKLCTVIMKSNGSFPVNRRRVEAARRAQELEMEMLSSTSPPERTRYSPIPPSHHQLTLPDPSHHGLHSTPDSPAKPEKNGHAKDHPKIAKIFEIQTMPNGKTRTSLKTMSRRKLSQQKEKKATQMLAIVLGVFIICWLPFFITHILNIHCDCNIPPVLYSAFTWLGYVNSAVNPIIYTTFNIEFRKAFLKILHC
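Calcium-flux readout, 1 cycle/sec over 180 s following compound pin transfer, in inducible HEK293 Trex D2 cells (force-coupled); dopamine controls included. Positive calcium responses during this window marked compounds as potential agonists.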
D2 ag-2: Beta-Arrestin HTS for Positive Allosteric Modulators of the Human D2 Dopamine Receptor: Agonists | hit rate 0.084% among 360,000 | D(2) dopamine receptor (Homo sapiens), P14416 | activation, % (concentration not given with the values) | DiscoveRx PathHunter D2 beta-arrestin, luminescence, 90 min; 100% = 57 uM dopamine signal | AID 624465, 2012; in the data active = activation above about 40%; inconclusive = between about 15% and that limit
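DiscoveRx PathHunter D2 beta-arrestin cells (2,100/well) attached overnight, then compound-stimulated 90 min at 37 C in HBSS/10 mM HEPES/0.1% Tween-20 buffer; beta-galactosidase complementation read by luminescence after 1 h at ambient temperature. Dopamine 57 uM final (EC100) as control.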
D2 PAM-1: Beta-Arrestin HTS for Positive Allosteric Modulators of the Human D2 Dopamine Receptor: Potentiators | D(2) dopamine receptor (Homo sapiens), P14416 | DiscoveRx D2 beta-arrestin cells, luminescence, 90 min; 100% = 57 uM dopamine signal | potentiation, % (concentration not given with the values) | hit rate 0.23% among 360,000 | AID 624464, 2012; in the data active = potentiation above about 50%; inconclusive = mostly about 30% to 49%
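PathHunter beta-arrestin assay in DiscoveRx D2 cells. Compounds were added with an EC20 of dopamine (50 nM final) for 90 min at 37 deg C. Luminescence was read 1 h after detection reagent, with 57 uM dopamine as the EC100 control.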
D2 antag: HTS Assay for Allosteric Antagonists of the Human D2 Dopamine Receptor: Primary Screen for Antagonists. AID 485344, 2010. HEK293 TREx D2 cells, calcium flux, dopamine EC80. inhibition, % at 10 µM. hit rate 2% among 340,000. D(2) dopamine receptor (Homo sapiens), P14416; in the data active = inhibition above about 30%; inactive = below that, where a call was filed; note: 0% is about no effect
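Dopamine at EC80 is the agonist stimulus; test compounds precede it by 180 s. Calcium flux read kinetically in a force-coupled, inducible HEK293 T-REx D2 cell line.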
D2 PAM-2: HTS Assay for Positive Allosteric Modulators of the Human D2 Dopamine Receptor: Primary Screen for Potentiators. hit rate 0.34% among 340,000. HEK293 T-REx D2, calcium flux, EC20 dopamine potentiation. D(2) dopamine receptor (Homo sapiens), P14416. potentiation, % at 10 µM;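 active = potentiation over 3 SD above the plate norm, cut at about 30% in these data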; note: 0% is about no effect
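Potentiation of an EC20 dopamine calcium response is measured in a force-coupled, tetracycline-inducible Hek293 Trex D2 line. Compound-only kinetic reads over 180 s flag agonists before dopamine addition.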
Numbers without * were called inactive; ? = inconclusive; . = not tested or not shown. This is a sample that favours compounds with a hit; in the whole collection about 2.4% have one here.

SMILES	D2 ag-1	D2 ag-2	D2 PAM-1	D2 antag	D2 PAM-2
CCc1ccccc1-n1nnc(-c2nsc(NC(=O)c3ccc(C)c(C)c3)n2)c1C	1.0	.	.	.	-3.2
COc1cc(NC(=S)N2CCN(c3ccccn3)CC2)cc(OC)c1OC	.	0.7	-3.7	.	.
O=C(CCNC(=O)N1CC(=O)Nc2ccccc21)Nc1ccc(Br)cc1F	-0.3	-7.7	-28.3	55.4*	-0.1
Cc1cc(OCC(O)CN2CCc3ccccc3C2)ccc1Cl (centres undefined)	-0.4	9.5	-23.1	79.2*	-23.4
CC(C)(C)OC(=O)N1CCC(c2c(C(=O)NCCCN3CCc4ccccc4C3)cnn2-c2ccccc2)CC1	-0.5	.	.	.	-7.2
COc1ccc(C(CNC(=O)c2oc3ccc(Cl)cc3c2C)N2CCCCC2)cc1 (centres undefined)	-1.3	-3.9	-17.2	-21.2	-13.7
CCOCC(=O)Nc1nnc(COC)s1	-0.3	0.2	-8.0	31.1*	8.1
O=C(CSc1n[nH]c(-c2ccccc2Cl)n1)N1CCN(c2ccccc2)CC1	0.3	.	.	.	-2.2
Cc1cccc(C)c1C(OCCN(C)C)C1CCCCC1 (centres undefined)	1.1	-2.1	-34.8	89.4*	-19.6
O=C(CSc1ncnc2nc[nH]c12)c1ccc([N+](=O)[O-])cc1	-0.8	13.5	55.6*	-0.6	2.7
Oc1ccccc1N1CCN(C(=S)Nc2ccc(SC(F)F)cc2)CC1	2.7	7.9	22.9	-9.6	7.3
COc1ccc([N+](=O)[O-])cc1NC(=S)NC(NC(C)=O)C(Cl)(Cl)Cl (centres undefined)	-0.2	-1.4	-27.3	-8.6	-19.1
OC(C#CCN1CCCCCC1)(c1ccccc1)c1cccnc1 (centres undefined)	-0.3	-0.1	-28.1	58.3*	-19.1
Cc1cc(C)cc(N=c2c([N+](=O)[O-])nn(-c3cccc(Cl)c3)n2O)c1	-1.9	8.6	97.4*	9.9	-11.0
CCC(=O)Nc1nc(-c2ccc3c(c2)OCCO3)cs1	0.4	1.9	-0.9	31.8*	-2.6
CCOC(=O)c1c(C)[nH]c(C)c1S(=O)(=O)N1CCC(C(=O)Nc2ccc(C)cn2)CC1	-1.8	.	.	.	1.9
Cc1nn2c(=O)cc(COC(=O)c3ccc(NC(=O)COc4ccc(Cl)cc4)cc3)nc2s1	-1.5	.	.	.	.
CC(C)C(NC(=O)C12CC3CC(CC(C3)C1)C2)C(=O)NC1=NCCS1 (centres undefined)	0.2	.	.	-5.9	15.3
COc1ccc(CNC(=O)C2CCC(CNS(=O)(=O)c3cccc4nsnc34)CC2)cc1 (centres undefined)	-1.7	2.5	-2.1	17.0	6.2
Cc1ccc(S(=O)(=O)Cc2nc(-c3ccc(C(=O)NCc4ccccc4)cc3)oc2C)cc1	0.0	.	.	.	-8.2
O=C(COC(=O)C1CC(O)CN1S(=O)(=O)c1ccc(Cl)cc1)c1ccccc1 (centres undefined)	-1.1	1.2	-16.0	-27.3	2.1
O=C1C(NS(=O)(=O)c2cccs2)=C(N2CCOCC2)C(=O)c2ccccc21	-0.1	-6.1	-19.7	38.1*	2.6
CCOc1ccc(N(CC(=O)NC(C)CC)S(C)(=O)=O)cc1 (centres undefined)	2.4	-2.7	-20.5	37.6*	-2.8
CN(C)CC/C=C1\c2ccccc2Sc2cc(F)c(Cl)cc21	.	-5.0	-17.4	.	.
COc1ccc(NC(=O)c2ccc3c(=O)n4nc(Nc5cc(C)ccc5C)sc4nc3c2)cc1	0.4	.	.	.	-1.9
SMILES	D2 ag-1	D2 ag-2	D2 PAM-1	D2 antag	D2 PAM-2
CC(C)Cc1cc(CN2CCC(CO)(Cc3ccccc3)CC2)[nH]n1	-1.4	-0.4	-18.2	47.4*	-22.7
COc1ccccc1/C=N/NC(=O)c1ccc(Br)cc1	-0.9	-1.4	-15.5	71.6*	-13.1
Cc1ccc(CNC(=O)C2CCN(c3nn4cc(-c5ccc(F)cc5)nc4s3)CC2)cc1	0.3	.	.	.	.
CC(Sc1ncccn1)C(=O)Nc1ccc2c(c1)OCCO2 (centres undefined)	.	-2.7	-36.2	.	.
Cc1ccc(C2CC(C(F)(F)F)n3ncc(C(=O)NCc4ccco4)c3N2)cc1 (centres undefined)	-0.3	-2.7	-8.8	37.2*	3.5
CC(=O)Nc1ccc(C2=NNC(=Nc3cccc(S(=O)(=O)N(C)C)c3)SC2)cc1	-1.0	6.9	-0.2	5.5	5.8
Cc1onc(C(=O)Nc2sc3c(c2C#N)CCCC3)c1[N+](=O)[O-]	36.9*	-0.8	-0.7	-2.7	-30.8

High-throughput results from PubChem.
